From PubChem BioAssay AID1159580 (chemical genetic matrix, 2015)
Values joined by “and” are separate entries in the source; they are usually repeats but may differ in a detail not shown here. Equal values may be shown once. Out of some 5,500 compounds screened, about 2,000 (36%) were called active. About 18% were inconclusive and are not listed. Rule as the data show it: active = normalized growth mostly below about 0.91 (no sharp cut-off); inconclusive = no clear call, values can overlap the other calls; inactive = mostly above about 0.92. The list shows a part of the results.

Assay: chemical genetic growth profiling, strain panel (AID 1159580);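 also: tested at 20 µM; growth read once vehicle control cultures reached saturation at 30 °C; 1 = growth at the plate median or of vehicle wells; lower values mean less growth of the strain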
Conditions: S. cerevisiae deletion strains, growth OD

Measured: normalized growth

CCCc1ncc(C[n+]2ccccc2C)c(N)n1
inactive: locus YAL021C, strain ccr4, stronger effect = lower value 0.94 | locus YAL026C, strain drs2, stronger effect = lower value 0.999 | locus YAL030W, strain snc1, stronger effect = lower value 0.991 | locus YBL061C, strain skt5, stronger effect = lower value 0.976 | locus YBR009C, strain hhf1, stronger effect = lower value 1.03 | locus YBR021W, strain FUR4, stronger effect = lower value 1.06 | locus YBR023C, strain chs3, stronger effect = lower value 0.999 | locus YBR171W, strain sec66, stronger effect = lower value 0.969 | locus YBR229C, strain ROT2, stronger effect = lower value 1 | locus YBR231C, strain swc5, stronger effect = lower value 0.966 | locus YBR279W, strain paf1, stronger effect = lower value 1.01 | locus YCL011C, strain gbp2, stronger effect = lower value 1 | locus YCL016C, strain dcc1, stronger effect = lower value 1.01 | locus YCL029C, strain bik1, stronger effect = lower value 1 | locus YCL069W, strain vba3, stronger effect = lower value 0.981 | locus YCR088W, strain abp1, stronger effect = lower value 0.992 | locus YDL005C, strain med2, stronger effect = lower value 0.929 | locus YDL035C, strain GPR1, stronger effect = lower value 1.01 | locus YDL040C, strain nat1, stronger effect = lower value 0.967 | locus YDL074C, strain BRE1, stronger effect = lower value 0.99 | locus YDL101C, strain DUN1, stronger effect = lower value 1 | locus YDL134C, strain PPH21, stronger effect = lower value 0.996 | locus YDL185W, strain tfp1, stronger effect = lower value 1.01 | locus YDL192W, strain arf1, stronger effect = lower value 0.999 | locus YDR001C, strain nth1, stronger effect = lower value 0.987 | locus YDR069C, strain doa4, stronger effect = lower value 0.983 | locus YDR101C, strain arx1, stronger effect = lower value 1.01 | locus YDR137W, strain rgp1, stronger effect = lower value 0.998 | locus YDR159W, strain sac3, stronger effect = lower value 0.995 | locus YDR162C, strain NBP2, stronger effect = lower value 1.01 | locus YDR195W, strain ref2 0.932 | locus YDR297W, strain sur2, stronger effect = lower value 0.999 | locus YDR318W, strain mcm21, stronger effect = lower value 0.995 | locus YDR334W, strain swr1, stronger effect = lower value 0.992 | locus YDR335W, strain msn5, stronger effect = lower value 0.99 | locus YDR388W, stronger effect = lower value 0.997 | locus YDR392W, strain spt3, stronger effect = lower value 1.08 | locus YDR502C, strain sam2, stronger effect = lower value 0.993 | locus YEL003W, strain gim4, stronger effect = lower value 0.983 | locus YEL037C, strain rad23, stronger effect = lower value 0.984 | locus YEL061C, strain CIN8 (second series), stronger effect = lower value 0.988 | locus YEL061C, strain CIN8, stronger effect = lower value 1 | locus YER015W, strain faa2, stronger effect = lower value 0.992 | locus YER016W, strain bim1, stronger effect = lower value 1.02 | locus YER110C, stronger effect = lower value 0.99 | locus YER111C, strain swi4, stronger effect = lower value 0.983 | locus YER155C, strain BEM2 (second series), stronger effect = lower value 0.975 | locus YER155C, strain BEM2, stronger effect = lower value 0.991 | locus YER167W, strain BCK2, stronger effect = lower value 0.991 | locus YFR010W, strain ubp6, stronger effect = lower value 0.99 | locus YGL078C, strain dbp3, stronger effect = lower value 0.988 | locus YGL086W, strain mad1, stronger effect = lower value 0.984 | locus YGL167C, strain pmr1, stronger effect = lower value 0.961 | locus YGL173C, strain kem1, stronger effect = lower value 0.947 | locus YGL227W, strain vid30, stronger effect = lower value 0.988 | locus YGL240W, strain doc1, stronger effect = lower value 0.96 | locus YGL248W, strain PDE1, stronger effect = lower value 0.983 | locus YGL253W, strain hxk2, stronger effect = lower value 1.01 | locus YGR078C, strain PAC10, stronger effect = lower value 0.983 | locus YGR135W, strain pre9, stronger effect = lower value 0.984 | locus YGR229C, strain SMI1, stronger effect = lower value 0.997 | locus YGR252W, strain gcn5, stronger effect = lower value 0.967 | locus YHR013C, strain ard1, stronger effect = lower value 0.986 | locus YHR027C, strain rpn1, stronger effect = lower value 0.997 | locus YHR030C, strain SLT2, stronger effect = lower value 1 and 1.11 | locus YHR079C, strain IRE1 (second series), stronger effect = lower value 0.998 | locus YHR079C, strain IRE1, stronger effect = lower value 1.04 | locus YHR094C, strain hxt1, stronger effect = lower value 0.994 | locus YHR129C, strain ARP1, stronger effect = lower value 1 | locus YHR142W, strain chs7, stronger effect = lower value 0.976 | locus YHR200W, strain rpn10, stronger effect = lower value 0.995 | locus YIL066C, strain RNR3, stronger effect = lower value 1.02 | locus YIL073C, strain SPO22, stronger effect = lower value 0.975 | locus YIL125W, strain kgd1, stronger effect = lower value 0.986 | locus YIR030C, strain dcg1, stronger effect = lower value 1.02 | locus YJL092W, strain hpr5, stronger effect = lower value 0.959 | locus YJL095W, strain BCK1 (second series), stronger effect = lower value 0.95 | locus YJL095W, strain BCK1, stronger effect = lower value 1.03 and 1.04 | locus YJL115W, strain asf1, stronger effect = lower value 0.981 | locus YJL129C, strain trk1, stronger effect = lower value 0.966 | locus YJL134W, strain LCB3, stronger effect = lower value 1.01 | locus YJL154C, strain vps35, stronger effect = lower value 0.972 | locus YJL164C, strain tpk1, stronger effect = lower value 1.01 | locus YJL166W, strain qcr8, stronger effect = lower value 0.941 | locus YJL168C, strain set2, stronger effect = lower value 1 | locus YJL187C, strain SWE1 (second series), stronger effect = lower value 0.988 | locus YJR043C, strain POL32, stronger effect = lower value 0.989 | locus YJR066W, strain TOR1, stronger effect = lower value 0.993 | locus YJR075W, strain HOC1, stronger effect = lower value 0.988 | locus YKL009W, strain mrt4, stronger effect = lower value 0.958 | locus YKL068W, stronger effect = lower value 0.995 | locus YKL085W, strain MDH1 (second series), stronger effect = lower value 0.983 | locus YKL085W, strain MDH1, stronger effect = lower value 0.983 | locus YKL160W, strain elf1, stronger effect = lower value 0.981 | locus YKL190W, strain CNB1, stronger effect = lower value 1.01 | locus YKR001C, strain vps1, stronger effect = lower value 1 | locus YKR091W, strain srl3, stronger effect = lower value 0.964 | locus YLL001W, strain dnm1, stronger effect = lower value 0.931 | locus YLL026W, stronger effect = lower value 0.983 | locus YLL041C, strain sdh2, stronger effect = lower value 0.991 | locus YLR027C, strain aat2, stronger effect = lower value 0.983 | locus YLR039C, strain RIC1, stronger effect = lower value 0.944 | locus YLR058C, strain SHM2, stronger effect = lower value 1.01 | locus YLR102C, strain apc9, stronger effect = lower value 0.995 | locus YLR113W, strain HOG1, stronger effect = lower value 1.05 | locus YLR221C, strain rsa3, stronger effect = lower value 1.02 | locus YLR258W, strain gsy2, stronger effect = lower value 0.991 | locus YLR262C, strain YPT6 (second series), stronger effect = lower value 0.951 | locus YLR262C, strain YPT6, stronger effect = lower value 0.988 | locus YLR268W, strain sec22, stronger effect = lower value 0.985 | locus YLR320W, strain mms22, stronger effect = lower value 1.01 | locus YLR330W, strain CHS5, stronger effect = lower value 1.01 | locus YLR342W, strain FKS1 (second series), stronger effect = lower value 0.999 | locus YLR342W, strain FKS1, stronger effect = lower value 0.958 | locus YLR357W, strain rsc2, stronger effect = lower value 0.977 | locus YLR370C, strain arc18, stronger effect = lower value 0.997 | locus YLR371W, strain rom2, stronger effect = lower value 0.996 | locus YLR384C, strain iki3, stronger effect = lower value 0.976 | locus YLR418C, strain cdc73, stronger effect = lower value 0.977 | locus YML016C, strain PPZ1, stronger effect = lower value 1.01 | locus YML032C, strain rad52, stronger effect = lower value 0.988 | locus YML120C, strain ndi1, stronger effect = lower value 0.98 | locus YML124C, strain tub3, stronger effect = lower value 0.989 | locus YMR058W, strain fet3, stronger effect = lower value 0.975 | locus YMR078C, strain ctf18, stronger effect = lower value 0.999 | locus YMR125W, strain sto1, stronger effect = lower value 0.969 | locus YMR129W, stronger effect = lower value 0.986 | locus YMR205C, strain PFK2, stronger effect = lower value 0.982 | locus YMR223W, strain ubp8, stronger effect = lower value 0.997 | locus YMR231W, strain pep5, stronger effect = lower value 0.978 | locus YMR307W, strain GAS1, stronger effect = lower value 1.06 | locus YNL067W, strain RPL9B, stronger effect = lower value 0.992 | locus YNL071W, strain lat1, stronger effect = lower value 0.995 | locus YNL153C, strain GIM3, stronger effect = lower value 0.987 | locus YNL183C, strain NPR1, stronger effect = lower value 0.988 | locus YNL209W, strain ssb2, stronger effect = lower value 0.993 | locus YNL233W, strain BNI4, stronger effect = lower value 1.01 | locus YNL248C, strain rpa49, stronger effect = lower value 0.995 | locus YNL250W, strain rad50, stronger effect = lower value 0.994 | locus YNL271C, strain bni1, stronger effect = lower value 1 | locus YNL298W, strain CLA4, stronger effect = lower value 0.995 | locus YNL307C, strain MCK1, stronger effect = lower value 0.992 | locus YNL322C, strain KRE1 (second series), stronger effect = lower value 0.961 | locus YNR049C, strain mso1, stronger effect = lower value 0.987 | locus YNR052C, strain pop2, stronger effect = lower value 0.999 | locus YOL012C, strain htz1 0.884 | locus YOL147C, strain pex11, stronger effect = lower value 0.994 | locus YOR001W, strain rrp6, stronger effect = lower value 0.979 | locus YOR061W, strain CKA2, stronger effect = lower value 1.01 | locus YOR069W, strain VPS5, stronger effect = lower value 1 | locus YOR070C, strain gyp1, stronger effect = lower value 0.992 | locus YOR080W, strain dia2, stronger effect = lower value 0.965 | locus YOR083W, strain WHI5, stronger effect = lower value 0.94 | locus YOR106W, strain vam3, stronger effect = lower value 0.945 | locus YOR136W, strain idh2, stronger effect = lower value 0.983 | locus YOR144C, strain elg1, stronger effect = lower value 0.989 | locus YOR184W, strain ser1, stronger effect = lower value 0.993 | locus YOR231W, strain MKK1, stronger effect = lower value 1.04 | locus YOR265W, strain rbl2, stronger effect = lower value 0.987 | locus YOR270C, strain vph1, stronger effect = lower value 1 | locus YOR290C, strain snf2, stronger effect = lower value 1.01 | locus YOR316C, strain cot1, stronger effect = lower value 0.997 | locus YPL051W, strain arl3, stronger effect = lower value 0.998 | locus YPL055C, strain LGE1, stronger effect = lower value 1.01 | locus YPL078C, strain atp4, stronger effect = lower value 0.954 | locus YPL106C, strain sse1, stronger effect = lower value 1 | locus YPL240C, strain hsp82, stronger effect = lower value 0.985 | locus YPL256C, strain CLN2, stronger effect = lower value 1.08 | locus YPR119W, strain clb2, stronger effect = lower value 0.998 | locus YPR141C, strain kar3, stronger effect = lower value 0.976 | locus YPR163C, strain tif3, stronger effect = lower value 0.987 | locus YPR167C, strain met16, stronger effect = lower value 0.991 | strain wtn01, stronger effect = lower value 0.973
